Each compound was assayed against T1, Proteasome subunit beta (Trypanosoma cruzi) (UniProt O96673) (assay: Trypanosoma cruzi proteasome chymotrypsin-like activity (TcProtChymo) assay.). Settings: 9.37 µM.
T1 sequence (whole entry): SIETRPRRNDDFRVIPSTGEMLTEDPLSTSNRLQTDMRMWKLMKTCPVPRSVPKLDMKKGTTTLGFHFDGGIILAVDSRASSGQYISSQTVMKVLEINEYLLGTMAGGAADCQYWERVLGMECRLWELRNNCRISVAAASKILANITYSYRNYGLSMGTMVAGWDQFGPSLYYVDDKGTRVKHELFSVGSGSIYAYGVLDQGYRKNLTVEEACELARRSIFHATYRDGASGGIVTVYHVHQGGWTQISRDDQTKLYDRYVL
Assay type: functional
Design: scale not given: direction of the effect not stated beside the values
In the case of CN(C)S(=O)(=O)N1C[C@@H](Oc2ccccn2)[C@H]2OCCC[C@H]21, the Percent Effect is reported as 8.7%.
Work on Cc1ccc(CC(=O)N2Cc3nccn3CC(CN(C)C)C2)cc1 (stereo not drawn) yielded a Percent Effect of 15.3%.
In the case of COc1cc(CNCc2ccnc(N3CCOCC3)c2)cc(Cl)c1OC, the Percent Effect is reported as 3.78%.
In the case of CC(C)(C)OC(=O)NC(C)(C)c1noc(CN2CCCCC2)n1, the Percent Effect is reported as 9.07%.
Cc1cc(CC(=O)NCc2ccnc(OCC(F)(F)F)c2)no1 showed a Percent Effect of 2.84%.
For Cc1nc(N2CCN(C(=O)C(C)(C)C)CC2)cc(-n2cnc(C)c2C)n1, the Percent Effect was 22.3%.
With Cc1ccc(-c2noc(CN3CCOC(Cn4cncn4)C3)n2)cc1 (stereo not drawn) the Percent Effect was -1.79%.
Cc1nc(C)n(CC2CCCN2CC(=O)NCCc2ccccc2)n1 (stereo not drawn) showed a Percent Effect of 12.4%.
With Cn1c(C2CC2)nc2c1CCN(CC(=O)Nc1nncs1)C2 the Percent Effect was 3.72%.
Compound CCc1csc(C2CCCN(C(=O)C3=NN(CC)C(=O)CC3)C2)n1 (stereo not drawn) has a Percent Effect of -5.07%.
Work on Cc1nccc([C@H]2C[C@@H]3CCN(S(=O)(=O)N(C)C)C[C@H]3O2)n1 yielded a Percent Effect of 3.35%.
In the case of CO[C@H]1CCN(c2ncccn2)[C@H]1Cc1ccccc1, the Percent Effect is reported as 16%.
CNc1cc(N2CCCC2CNCc2ccc(Cl)o2)ncn1 (stereo not drawn) gave a Percent Effect of 18.9%.
For O=C(O)C(c1ccc2c(c1)OCO2)N1CCC(C(=O)N2CCCC2)CC1 (stereo not drawn), the Percent Effect was 4.18%.
COc1ccc(CC(=O)N2CCCCC2Cn2cccn2)cc1OC (stereo not drawn) was tested, and the Percent Effect was 6.81%.
Compound COCC(c1cccc(C(F)(F)F)c1)N(C)C(=O)c1cc(C)no1 (stereo not drawn) has a Percent Effect of 6.68%.
With CNS(=O)(=O)CCCN1CCCC1c1cc(C)on1 (stereo not drawn) the Percent Effect was 4.5%.
Work on Cc1cc(C)n(CC2CCCN2CC(=O)NC2CCOCC2)n1 (stereo not drawn) yielded a Percent Effect of 3.21%.
Cc1cc(C)n(-c2ccc(CNCc3ccc(OC(C)C)cc3)cn2)n1 showed a Percent Effect of 15.5%.

Species on record: Homo sapiens
Assay: To identify inhibition of the IFN signalling (Jak-Stat) pathway via expression of an eGFP reporter gene under the control of an IFN-stimulated response element (ISRE) containing MxA promoter.
Assay type: functional
Design: scale not given: direction of the effect not stated beside the values
Settings: 30 µM
For Cc1ncsc1C(=O)N(C)CCc1ccncc1, the Percent Effect was 16.7%.
O=C(O)c1ccc(F)c(S(=O)(=O)Nc2c(F)cccc2-n2cccn2)c1 showed a Percent Effect of 2.56%.
Work on Cn1cnc2c1C(COCc1cccnc1)N(Cc1ccccn1)CC2 (stereo not drawn) yielded a Percent Effect of 3.9%.
Work on Cc1cc(CN2CCCC(C)(CO)C2)ccc1F (stereo not drawn) yielded a Percent Effect of 5.91%.
CCS(=O)(=O)CC(=O)NC(c1ccc(F)cc1)C1CCCC1 (stereo not drawn) was tested, and the Percent Effect was 6.16%.
O=C(Nc1cccc(CN2CCOC2=O)c1)N1CCOCC1 gave a Percent Effect of 2.75%.
In the case of CC(C)c1cc(NC(=O)c2ccc(C(=O)NC(C)(C)C)cc2)[nH]n1, the Percent Effect is reported as 53%.
CN(C)C(=O)CN1CCCCC1c1nc(N)ncc1-c1cccc(F)c1 (stereo not drawn) gave a Percent Effect of 6.49%.
CCN1CC(C(=O)NC(C)(C)CC(C)(C)C)CC1=O (stereo not drawn) showed a Percent Effect of -0.424%.
In the case of CC(C)CS(=O)(=O)CC(=O)N(C)Cc1ccc(OC(F)F)cc1, the Percent Effect is reported as 12.9%.
Work on Cc1ccc(C(=O)Nc2cn[nH]c2)cn1 yielded a Percent Effect of 6.9%.
Compound CSc1nccn1-c1cccc(C(=O)NCc2nnc(C)n2C)c1 has a Percent Effect of 15.6%.
In the case of CN(Cc1cnn(C)c1)C(=O)Cn1c(CS(C)(=O)=O)nc2ccccc21, the Percent Effect is reported as 9.18%.
Compound CC1CN(Cc2nccn2C)CCN1c1ccc2nncn2n1 (stereo not drawn) has a Percent Effect of 7.44%.
O=C(CCn1cccn1)N1CCN(CC(F)F)CC1 gave a Percent Effect of 14.6%.
Cc1noc(C(C)C)c1C(=O)N1CCCN(Cc2cscn2)CC1 gave a Percent Effect of 0.184%.
For CS(=O)(=O)CCNC(=O)C1(c2cccc(Cl)c2)CCCCC1, the Percent Effect was 13.7%.
For CCc1n[nH]c(C2CN(C(=O)c3ccsc3)CCO2)n1 (stereo not drawn), the Percent Effect was 4.84%.
With CN(C)C(=O)N1C[C@@H]2CC[C@H](C1)N(C(=O)CCCn1cncn1)C2 the Percent Effect was -5.66%.
Work on CN1CCN(C2CCN(CC(=O)NCC(F)(F)F)CC2)C1=O yielded a Percent Effect of -11.8%.
For CN(C)S(=O)(=O)N1C[C@@H](Oc2ccccn2)[C@H]2OCCC[C@H]21, the Percent Effect was 24.1%.
With Cc1ccc(CC(=O)N2Cc3nccn3CC(CN(C)C)C2)cc1 (stereo not drawn) the Percent Effect was 20.1%.
With COc1cc(CNCc2ccnc(N3CCOCC3)c2)cc(Cl)c1OC the Percent Effect was 27.8%.
For CC(C)(C)OC(=O)NC(C)(C)c1noc(CN2CCCCC2)n1, the Percent Effect was 13.4%.
Cc1cc(CC(=O)NCc2ccnc(OCC(F)(F)F)c2)no1 showed a Percent Effect of 30.8%.
For Cc1nc(N2CCN(C(=O)C(C)(C)C)CC2)cc(-n2cnc(C)c2C)n1, the Percent Effect was 4.66%.
Cc1ccc(-c2noc(CN3CCOC(Cn4cncn4)C3)n2)cc1 (stereo not drawn) gave a Percent Effect of 8.27%.
Cc1nc(C)n(CC2CCCN2CC(=O)NCCc2ccccc2)n1 (stereo not drawn) showed a Percent Effect of -18.8%.
Cn1c(C2CC2)nc2c1CCN(CC(=O)Nc1nncs1)C2 was tested, and the Percent Effect was -9.48%.
CCc1csc(C2CCCN(C(=O)C3=NN(CC)C(=O)CC3)C2)n1 (stereo not drawn) showed a Percent Effect of 11.1%.
Cc1nccc([C@H]2C[C@@H]3CCN(S(=O)(=O)N(C)C)C[C@H]3O2)n1 showed a Percent Effect of -26.1%.
With CO[C@H]1CCN(c2ncccn2)[C@H]1Cc1ccccc1 the Percent Effect was 13.8%.
Work on CNc1cc(N2CCCC2CNCc2ccc(Cl)o2)ncn1 (stereo not drawn) yielded a Percent Effect of 22%.
O=C(O)C(c1ccc2c(c1)OCO2)N1CCC(C(=O)N2CCCC2)CC1 (stereo not drawn) showed a Percent Effect of 2.87%.
Work on COc1ccc(CC(=O)N2CCCCC2Cn2cccn2)cc1OC (stereo not drawn) yielded a Percent Effect of 5.15%.
Work on COCC(c1cccc(C(F)(F)F)c1)N(C)C(=O)c1cc(C)no1 (stereo not drawn) yielded a Percent Effect of 10.2%.
Work on CNS(=O)(=O)CCCN1CCCC1c1cc(C)on1 (stereo not drawn) yielded a Percent Effect of 13.8%.
In the case of Cc1cc(C)n(CC2CCCN2CC(=O)NC2CCOCC2)n1 (stereo not drawn), the Percent Effect is reported as -10%.
Cc1cc(C)n(-c2ccc(CNCc3ccc(OC(C)C)cc3)cn2)n1 was tested, and the Percent Effect was 20.5%.

— ChEMBL document CHEMBL3988442, “University of Dundee, Small-Polar-MMV Screening Library” (2021)
